From the supplement of paper PMC10646978
± gives the standard deviation.

What was measured:
Details in all cases: modulator concentration 10 µM
[1] = test system: RAW-Dual (murine macrophage reporter line); assay: NF-kB reporter (SEAP) activity fold change vs agonist alone; higher = enhanced NF-kB activity
How it was run: (§1)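 Overnight stimulation with a PRR agonist followed pre-incubation for 1 hour at 37 °C with compound at 10 μM final. This was done in RAW-Dual murine macrophage reporter cells seeded at 50 000 per well in 384-well plates. NF-κB (SEAP, QUANTI-Blue absorbance at 620 nm) and IRF (Lucia luciferase, QUANTI-Luc luminescence) were read from the supernatant. Each reporter's fold change relative to the mean agonist-only control on the same plate was averaged over replicate plates.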

[2] = test system: RAW-Dual (murine macrophage reporter line); assay: IRF reporter (Lucia luciferase) activity fold change vs agonist alone; higher = enhanced IRF activity
How it was run: as §1

[3] = test system: RAW-Dual (murine macrophage reporter line); assay: viability score (confluency relative to resting cells, overnight) (fraction); higher = more viable, active = viable (0.7 or more)
How it was run: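 Confluency was the readout: RAW-Dual macrophages were imaged with IncuCyte after an overnight exposure to compound at 10 μM final. IncuCyte software produced two masks over all imaged wells. The viability score expresses confluency against resting cells, and both masks had to exceed 70% of resting cells for a compound to meet the cutoff.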

[4] = agonist: CpG ODN 1826 0.5 ug/mL

| SMILES | NF-kB reporter [1, 4] | NF-kB reporter ([1]; agonist: LPS 0.1 ug/mL) | NF-kB reporter ([1]; agonist: MPLA […]) | IRF reporter ([2]; agonist: 3'3'-cGAMP 10 ug/mL) | IRF reporter ([2]; agonist: LPS 0.1 ug/mL) | IRF reporter ([2]; agonist: MPLA […]) | viability score [3] |
| --- | --- | --- | --- | --- | --- | --- | --- |
| CN(C)C/C=C/C(=O)Nc1cc2c(Nc3ccc(F)c(Cl)c3)ncnc2cc1O[C@H]1CCOC1.O=C(O)/C=C\C(=O)O.O=C(O)/C=C\C(=O)O | 0.365 ± 0.017 | 0.661 ± 0.089 | 0.613 ± 0.034 | 0.418 ± 0.026 | 0.795 ± 0.17 | 0.855 ± 0.3 | 0.999 (active) |
| Oc1cc(O)c2c(c1)OC(c1ccc(O)c(O)c1)C(O)C2 (stereo unspecified) | 0.936 ± 0.098 | 0.859 ± 0.087 | 1.05 ± 0.1 | 0.891 ± 0.028 | 1.13 ± 0.17 | 1.29 ± 0.32 | 1.06 (active) |
| COc1ccc(OC)c(S(=O)(=O)NCC2CC(=O)N(c3ccc(Cl)cc3)C2)c1 (stereo unspecified) | 0.857 ± 0.039 | 0.968 ± 0.12 | 0.911 ± 0.052 | 0.762 ± 0.035 | 1.27 ± 0.23 | 1.21 ± 0.35 | 1.01 (active) |
| O=C1OCCN1C1CCN(C(=O)C2(c3ccc(F)cc3)CC2)C1 (stereo unspecified) | 0.862 ± 0.094 | 0.907 ± 0.16 | 1.06 ± 0.074 | 0.843 ± 0.15 | 1.28 ± 0.3 | 1.45 ± 0.51 | 0.951 (active) |
| CCN(CC)C(=O)/C(C#N)=C/c1cc(O)c(O)c([N+](=O)[O-])c1 | 1.23 ± 0.23 | 1.08 ± 0.45 | 0.864 ± 0.055 | 0.905 ± 0.035 | 1.22 ± 0.43 | 1.11 ± 0.095 | 0.992 (active) |
| COc1ccc(OC)c(Nc2nc(-c3c(C)nc4ncccn34)cs2)c1 | 2.14 ± 0.18 | 1.35 ± 0.12 | 1.09 ± 0.083 | 0.3 ± 0.014 | 0.381 ± 0.035 | 0.361 ± 0.066 | 0.907 (active) |
| CC(=O)c1ccc(NC(=O)c2ccccc2C(=O)O)cc1 | 1.27 ± 0.12 | 1.14 ± 0.1 | 1.08 ± 0.12 | 0.903 ± 0.11 | 1.14 ± 0.13 | 1.31 ± 0.29 | 1 (active) |
| Oc1ccccc1-c1cc(C(F)(F)F)on1 | 1.02 ± 0.08 | 0.982 ± 0.068 | 0.956 ± 0.096 | 0.349 ± 0.023 | 1.06 ± 0.066 | 1.12 ± 0.1 | 0.361 (inactive) |
| Oc1nc(O)nc(N(c2ccccc2)c2ccccc2)n1 | 1.18 ± 0.095 | 1.02 ± 0.098 | 1.02 ± 0.09 | 1 ± 0.13 | 1.09 ± 0.15 | 1.08 ± 0.29 | 1 (active) |
| S=c1n(CN2CCOCC2)nc(-c2ccccc2Br)n1-c1ccccc1 | 1.08 ± 0.19 | 0.947 ± 0.099 | 0.951 ± 0.073 | 0.884 ± 0.031 | 1.21 ± 0.12 | 1.22 ± 0.17 | 1 (active) |
| O=C(Nc1ccc(F)c(F)c1)c1ccnc(OCC2CCOCC2)c1 | 1.15 ± 0.07 | 0.969 ± 0.084 | 0.908 ± 0.046 | 0.856 ± 0.051 | 1.16 ± 0.14 | 1.26 ± 0.36 | 0.995 (active) |
| CCOc1ccc(-c2nc3c(c(C)nn3-c3ccccc3)c3cc(OC)c(OC)cc23)cc1 | 0.812 ± 0.063 | 0.934 ± 0.089 | 1.05 ± 0.095 | 0.948 ± 0.043 | 1.29 ± 0.075 | 1.48 ± 0.14 | 1 (active) |
| COc1cc(Cl)c(C)cc1NC(=O)c1ccccc1Cl | 0.906 ± 0.26 | 1.11 ± 0.062 | 1.4 ± 0.22 | 0.914 ± 0.042 | 0.991 ± 0.15 | 1.1 ± 0.12 | 0.981 (active) |
